The text below walks through data of PubChem BioAssay (NCATS).

Test [1] in a line: Cell Viability - LYMP2-007 (AID 979).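 Note: cells exposed to compound for 24 h before reading; nearly all actives have a fitted effect of over 60% in size.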 Note: potency is the fitted concentration of half-maximal effect. The gist of the method: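 Cells are seeded at 2500 per well and rested 5 hr. Compounds are then added over a concentration series for 24 hr at 37 C. CellTiter-Glo is added for 30 min at room temperature before luminescence reading.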
Test [2] is described as follows: Cell Viability - LYMP2-020 (AID 986).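 Note: cells exposed to compound for 24 h at 37 °C; nearly all actives have a fitted effect of over 55% in size.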 Note: potency is the fitted concentration of half-maximal effect. The gist of the method:
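Seed 2500 cells per well and incubate 5 hr at 37 C. Add compounds at a concentration series and incubate 24 hr at 37 C. Add CellTiter-Glo, wait 30 min at RT, read luminescence, and fit a Hill curve for AC50.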

The nature of test [3]: Cell Viability - LYMP2-026 (AID 989).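 Note: cells exposed to compound for 24 h at 37 °C; nearly all actives have a fitted effect of over 50% in size.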 Note: potency is the fitted concentration of half-maximal effect. The gist of the method:
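Cells are seeded at 2500 per well and held 5 hr at 37 C. Compounds are added in concentration series for 24 hr, then CellTiter-Glo reagent is applied and luminescence read.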

A short description of test [4]: Cell Viability - LYMP1-002 - Assay at 24 hr (AID 993). Note: potency is the fitted concentration of half-maximal effect. The gist of the method:
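Acute toxicity is measured as concentration-dependent loss of cellular ATP in a human lymphoblastoid line (Coriell LYMP1-002) after 24 h treatment in complete medium. ATP is quantified by luciferase luminescence and AC50 derived by Hill modelling.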

The nature of test [5]: qHTS Assay for Lipid Storage Modulators (AID 1519; calls by dose curve; for activity change, negative = inhibition: % is set by controls: 0 for no effect and ±100 for the full control effect). As to conditions: Drosophila S3 cells, BODIPY lipid droplet/cell ratio, laser cytometry, cells loaded with oleic acid. In outline:
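Cells seeded at 5,000 per well were treated with compounds over a concentration series and loaded with oleic acid (400 uM, as added). Lipid droplet fluorescence (488 nm excitation, 500-530 nm channel) was read by laser-scanning cytometry and normalized to 20 uM Triacsin C.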
In general terms: qHTS replaces the single test concentration by a dilution series.

The nature of test [6]: Cell Viability - LYMP2-008 (AID 980). Note: nearly all actives have a fitted effect of over 60% in size. Note: potency is the fitted concentration of half-maximal effect. The gist of the method:
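Cells seeded at 2500/well and rested 5 hr at 37 C; compounds added over a concentration range and incubated 24 hr at 37 C; CellTiter-Glo added, 30 min at room temperature; luminescence read and AC50 fitted with Hill model.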

The nature of test [7]: Cell Viability - LYMP2-010 (AID 981).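 Note: cells exposed to compound for 24 hours at 37 °C; nearly all actives have a fitted effect of over 55% in size.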 Note: potency is the fitted concentration of half-maximal effect. The gist of the method: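 Steps: seed 2500 LYMP2-010 cells per well; incubate 5 hr at 37 C; add compound; incubate 24 hr at 37 C; add CellTiter-Glo, wait 30 min at room temperature; read luminescence. Concentration-response fitted to Hill equation for AC50.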
Test [8] in a line: Cell Viability - LYMP2-016 (AID 984).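 Note: cells exposed to compound for 24 hours at 37 °C; nearly all actives have a fitted effect of over 55% in size.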 Note: potency is the fitted concentration of half-maximal effect. The gist of the method:
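Cells were seeded at 2500 per well and rested 5 hr before a 24 hr compound exposure at 37 C. Viability was then gauged as cellular ATP by luciferase luminescence, with AC50 values fitted to the Hill equation.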

Test [9] is described as follows: Cell Viability - LYMP2-018 (AID 985). Note: nearly all actives have a fitted effect of over 50% in size. Note: potency is the fitted concentration of half-maximal effect. The gist of the method:
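Seed 2500 lymphoblastoid cells per well, incubate 5 hr at 37 C, add compound and incubate 24 hr at 37 C, add CellTiter-Glo, wait 30 min at room temperature, then read luminescence.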

Test [10] can be described thus: Cell Viability - LYMP2-022 (AID 987). Note: nearly all actives have a fitted effect of over 55% in size. Note: potency is the fitted concentration of half-maximal effect. The gist of the method:
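Cells were seeded at 2500 per well, rested 5 hr at 37 C, and treated with titrated compounds for 24 hr at 37 C. Cellular ATP was then quantified by luciferase luminescence, and AC50 values were derived from Hill-modelled concentration-response curves.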

The nature of test [11]: Cell Viability - LYMP1-002 - Assay at 40 hr (AID 994). Note: nearly all actives have a fitted effect of over 60% in size. Note: potency is the fitted concentration of half-maximal effect. The gist of the method:
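Cells are plated at 2500 per well and rested 5 hr at 37 C. Compounds are added and incubated 40 hr at 37 C. CellTiter-Glo reagent is added for 30 min at room temperature before luminescence is read.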

The target of test [12] is DNA repair nuclease/redox regulator APEX1 (Homo sapiens) (UniProt P27695). Briefly: qHTS Validation Assay for Inhibitors of the Human Apurinic/apyrimidinic Endonuclease 1 (APE1) (AID 1705;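 note: TAMRA fluorescence gain over two minutes as APE1 cuts a quenched THF abasic duplex; % is set by controls: 0 for no effect and ±100 for the full control effect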). The gist of the method: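 qHTS, 1536-well. APE1 + cpd 15 min RT → 50 nM TAMRA/BHQ-2 THF-abasic dsDNA substrate → kinetic fluorescence, 3 reads/60 s; delta(read3−read1) = reaction progress. No-enzyme buffer = negative control.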

Test [13] can be described thus: Counterscreen for APE1 Inhibitors: Fluorescent Dye Displacement Validation Assay (AID 1707).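 Note: plate controls were ThO with dsDNA and no compound for no effect and ThO without dsDNA for full effect.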 The gist of the method: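 Loss of Thiazole Orange fluorescence marks promiscuous DNA binders. The dye (250 nM) is mixed with 50 nM abasic-site dsDNA in pH7.5 Tris buffer containing MgCl2, then compounds are added and emission is read once.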
In test [14] the target is Endonuclease 4 (Escherichia coli (strain K12)) (UniProt P0A6C1). The experiment in a line: Counterscreen for APE1 Inhibitors: qHTS Validation Assay for Inhibitors of Endonuclease IV (AID 1708). Note: % is set by controls: 0 for no effect and ±100 for the full control effect. The gist of the method: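 Conditions: 2 nM enzyme, 50 nM TAMRA/BHQ-2 substrate, pH 7.5 Tris buffer with 2 mM MgCl2, RT. Compound preincubation 15 min; readout three fluorescence reads 60 s apart, third-minus-first.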

Test [15] in a line: Cell Viability - LYMP2-012 (AID 982).
Test [16] can be described thus: Cell Viability - LYMP2-014 (AID 983).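 Note: cells exposed to compound for 24 h at 37 °C; plate controls were DMSO only for no effect and 92 µM tetraoctylammonium bromide for full effect; nearly all actives have a fitted effect of over 50% in size.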 In outline: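 Cells are plated at 2500/well and left 5 hr at 37 C. Compounds are added across a concentration range and incubated 24 hr at 37 C in complete medium. CellTiter-Glo is added, and luminescence is read after 30 min at room temperature.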
A short description of test [17]: Cell Viability - LYMP2-024 (AID 988).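 Note: plate controls were DMSO only for no effect and 92 µM tetraoctylammonium bromide for full effect; nearly all actives have a fitted effect of over 60% in size.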 In outline: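 qHTS cytotoxicity, human lymphoblastoid line, complete medium; 24 h cpd treatment, 37 C; CellTiter-Glo ATP luminescence readout; tetraoctylammonium bromide positive control; AC50 via Hill fit.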
Test [18] has as its target Alpha-galactosidase A (Homo sapiens) (UniProt P06280). The experiment in a line: Counterscreen for Glucocerebrosidase Inhibitors: qHTS Assay for Human alpha-Galactosidase at pH 4.5 (AID 992). Note: 0% is about no effect. In outline:
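Each compound is preincubated briefly with 2 nM enzyme before substrate addition (80 uM); plates then sit 20 min at ambient temperature, are quenched with 1M NaOH/1M glycine, and read fluorometrically.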

Test [19] deals with alpha-glucosidase (Oryza sativa, rice) (UniProt Q653V4). Briefly: Counterscreen for Glucocerebrosidase Inhibitors: qHTS Assay for Rice alpha-Glucosidase at pH 5.0 (AID 997).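 Note: 0% = full activity with enzyme and -100% = basal without enzyme.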 In outline: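 Endpoint fluorogenic assay at pH 5.0: compounds (0.7 nM to 77 uM) titrated against 4 nM rice enzyme and 400 uM 4-MU-alpha-glucoside for 20 min at room temperature; NaOH/glycine stop, read ex 365/em 440 nm, Hill-fitted AC50.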
In general terms: A counterscreen serves to expose hits that act by an unwanted route or on another target.

The mark [20] stands for this setting: measured here: cell count channel max response.
Setting [21] is: measured here: lipid channel max response.

Inconclusive results are not listed. Calls of active or inactive are those of the source. Unless noted, calls come from the whole dose curve; as a rule, active = well fitted curve in the direction sought with a large enough effect; inconclusive = small, poorly fitted or top-dose-only effect, or another doubt; inactive = no such curve, though single readings can be large; an effect the other way counts as inactive or inconclusive.

DNA repair nuclease/redox regulator APEX1 (Homo sapiens), sequence (P27695 whole entry, looked up): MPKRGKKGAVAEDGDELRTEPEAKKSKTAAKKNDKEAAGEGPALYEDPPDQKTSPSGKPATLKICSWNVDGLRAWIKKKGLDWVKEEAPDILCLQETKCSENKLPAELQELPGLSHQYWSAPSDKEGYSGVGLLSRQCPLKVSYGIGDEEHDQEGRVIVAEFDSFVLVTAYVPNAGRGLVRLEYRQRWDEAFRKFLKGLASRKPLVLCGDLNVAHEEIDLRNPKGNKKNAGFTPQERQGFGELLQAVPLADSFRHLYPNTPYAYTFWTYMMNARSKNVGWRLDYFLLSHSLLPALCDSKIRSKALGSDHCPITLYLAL
Alpha-galactosidase A (Homo sapiens), sequence (P06280 whole entry, looked up): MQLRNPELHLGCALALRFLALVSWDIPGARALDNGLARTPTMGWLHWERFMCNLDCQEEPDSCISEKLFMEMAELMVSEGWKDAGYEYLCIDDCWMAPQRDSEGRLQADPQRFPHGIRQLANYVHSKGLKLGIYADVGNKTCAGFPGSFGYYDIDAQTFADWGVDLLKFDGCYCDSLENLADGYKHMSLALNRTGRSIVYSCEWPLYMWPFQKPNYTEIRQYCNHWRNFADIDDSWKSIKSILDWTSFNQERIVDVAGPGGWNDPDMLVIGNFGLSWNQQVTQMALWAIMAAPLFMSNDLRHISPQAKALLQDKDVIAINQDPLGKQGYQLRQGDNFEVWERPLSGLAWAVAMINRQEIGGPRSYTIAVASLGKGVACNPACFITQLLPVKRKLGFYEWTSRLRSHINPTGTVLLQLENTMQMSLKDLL

Consider `NC(=O)N/N=C/c1ccc([N+](=O)[O-])o1`, for which the Potency result in [1], in [2], in test [3] and in test [4] was “inactive” in each case. Also, the activity change, negative = inhibition in test [5] (at 57.5 µM (top of the series)) is -28.3% (inactive). Moreover, the max response in test [5] (setting [20]) is -6.33%; in test [5] (setting [21]), -28%.

As to `Cc1c(O)cccc1C(=O)N[C@@H](CSc1ccccc1)[C@H](O)CN1C[C@H]2CCCC[C@H]2C[C@H]1C(=O)NC(C)(C)C`, the Potency in test [1] is 50.1 µM (active); in [6] it was 39.8 µM (active); in [7] it was 50.1 µM (active); in test [8], 50.1 µM (active); in test [9], 50.1 µM (active); in test [2], 50.1 µM (active). The Potency in [10] is 39.8 µM (active); in [3], 50.1 µM (active); in test [4] it was 39.8 µM (active); in [11], 31.6 µM (active).

`CNC(=O)Oc1ccc2c(c1)[C@]1(C)CCN(C)[C@@H]1N2C`: the Potency entry in test [12], in test [13] and in test [14] was “inactive” each time.

For `CC12CCC(CC1)C(C)(C)O2`, the Potency result in [1], in [6], in test [7], in [8], in test [9] and in test [2] was “inactive” in each case. The Potency entry in test [10], in [3], in test [4] and in [11] was “inactive” throughout. Besides, the outcome in [15], in test [16] and in test [17] was inactive. In addition, the activity change, negative = inhibition in test [5] (at 57.5 µM (top of the series)) was 2.95% (inactive). Also, the values for the max response in test [5] (setting [20]) and in test [5] (setting [21]) were -6.11% and -2.37%, respectively.

Take `C[C@]12CC[C@@H]3c4ccc(O)cc4CC[C@H]3[C@@H]1CCC2=O`: the outcome in [18] and in test [19] was inactive. Also, the Potency result in test [12] and in [13] was “inactive” in each case.

Take `[Cl][In]([Cl])[Cl]`: the Potency entry in test [1], in test [6], in [7], in [8], in [9] and in test [2] was “inactive” throughout. In addition, the Potency entry in [10], in test [3], in test [4] and in test [11] was “inactive” in each case. Further, the molecule was called inactive in test [15], in [16] and in [17].

With `CC(=O)OCC(=O)[C@@]1(O)CC[C@H]2[C@@H]3CCC4=CC(=O)CC[C@]4(C)[C@H]3C(=O)C[C@@]21C`, the call in test [18] and in test [19] was inactive. Besides, the Potency result in [12], in [13] and in test [14] was “inactive” each time.

For `COc1ccccc1O`, the Potency result in test [1], in [6], in test [7], in test [8], in [9] and in test [2] was “inactive” throughout. For the same molecule, the Potency result in [10], in [3], in [4] and in test [11] was “inactive” throughout. Also, the call in [15], in [16] and in test [17] was inactive.

Take `CC1=C(CC(=O)O)c2cc(F)ccc2/C1=C\c1ccc(S(C)=O)cc1` (stereo not drawn): in test [19], the molecule was classed as inactive. The activity change, negative = inhibition in [5] (at 25.7 µM (top of the series)) is -0.955% (inactive). Further, the values for the max response in test [5] (setting [20]) and in [5] (setting [21]) were -8.73% and -7.15%, respectively. The Potency result in [12], in [13] and in test [14] was “inactive” in each case.

Turning to `Cc1cc(N)c2ccccc2[n+]1CCCCCCCCCC[n+]1c(C)cc(N)c2ccccc21`, the molecule was classed as inactive in test [18] and in [19]. Further, in test [5] (at 57.5 µM (top of the series)), the activity change, negative = inhibition is -10.5% (inactive). The max response in test [5] (setting [20]) was -7.09%; in [5] (setting [21]), -16.4%.
